Here are results for 30 sequences from PMC10812921, “Transcriptional Coactivator BOB1 (OBF1, OCA-B) Modulates the Specificity of DNA Recognition by the POU-Domain Factors OCT1 and OCT2 in a Monomeric Configuration”.

The target in experiment [1] is POU1 (OCT1 POU domain) (human, UniProt P14859 260-458). Briefly: EMSA-SELEX-seq; no BOB1; 20 mM Tris-HCl pH 7.6, 140 mM NaCl, 10% glycerol, 0.5 mM EDTA, 0.05% Triton X-100, 0.1 mg/mL BSA, 0.1 mg/mL poly(dI-dC), 5 mM DTT, room temperature, 20 min; high values mean tight binding. To be noted: protein: recombinant; dsDNA, one strand shown. In a few lines:
(§1)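 With or without 28 ng coactivator protein, 30 ng of tagged POU-domain protein was combined with 300 ng of a PCR-amplified double-stranded random 35-nt library in 20 μL Tris–HCl pH 7.6 binding buffer for 20 min at RT. The protein came from E. coli BL21 and had been purified under denaturing conditions and renatured. Four rounds of cutting complex bands from native 6% PAGE, elution and PCR amplification preceded Illumina sequencing. The binding preference figure is the percentage of sequenced 8-mers matching a motif pattern.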

In experiment [2] the target is T1, POU2 (OCT2 POU domain) (human, UniProt P09086 175-386).
T1 sequence: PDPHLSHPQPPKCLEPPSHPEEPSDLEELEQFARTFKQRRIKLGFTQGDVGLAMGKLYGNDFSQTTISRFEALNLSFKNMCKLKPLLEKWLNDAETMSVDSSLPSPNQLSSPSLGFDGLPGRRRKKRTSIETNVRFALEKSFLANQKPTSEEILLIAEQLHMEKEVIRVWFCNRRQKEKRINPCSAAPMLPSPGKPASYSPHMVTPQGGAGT
Described as above. To be noted: protein: recombinant; dsDNA, one strand shown. The method, boiled down: as §1

The target in experiment [3] is POU1 (OCT1 POU domain);BOB1 (OBF1, OCA-B) (human;human, UniProt P14859;Q16633 260-458;1-256, |). Briefly: EMSA-SELEX-seq; with BOB1 (ternary complex band); 20 mM Tris-HCl pH 7.6, 140 mM NaCl, 10% glycerol, 0.5 mM EDTA, 0.05% Triton X-100, 0.1 mg/mL BSA, 0.1 mg/mL poly(dI-dC), 5 mM DTT, room temperature, 20 min; high values mean tight binding. Conditions: protein: recombinant;recombinant; copies: 1;1; dsDNA, one strand shown. In a few lines: as §1

In experiment [4] the target is T2, POU2 (OCT2 POU domain);BOB1 (OBF1, OCA-B) (human;human, UniProt P09086;Q16633 175-386;1-256, |).
T2 sequence 1: T1 sequence
T2 sequence 2: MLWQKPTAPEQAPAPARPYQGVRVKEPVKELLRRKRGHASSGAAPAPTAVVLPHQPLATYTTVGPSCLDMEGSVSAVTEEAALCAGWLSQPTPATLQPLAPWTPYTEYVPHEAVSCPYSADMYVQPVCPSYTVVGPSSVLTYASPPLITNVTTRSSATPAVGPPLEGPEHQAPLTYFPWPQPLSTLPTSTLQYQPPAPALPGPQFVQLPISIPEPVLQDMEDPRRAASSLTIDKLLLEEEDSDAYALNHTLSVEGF
Described as above. To be noted: protein: recombinant;recombinant; copies: 1;1; dsDNA, one strand shown. The method, boiled down:
as §1

Sequence of POU1 (OCT1 POU domain) (P14859 260-458): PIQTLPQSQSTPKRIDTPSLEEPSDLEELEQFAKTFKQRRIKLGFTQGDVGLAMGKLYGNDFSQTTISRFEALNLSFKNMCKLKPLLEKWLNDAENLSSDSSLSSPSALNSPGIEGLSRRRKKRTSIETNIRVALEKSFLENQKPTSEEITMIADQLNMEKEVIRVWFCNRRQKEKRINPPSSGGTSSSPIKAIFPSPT

In the case of AACAGAAG, the binding signal in experiment [1] is 0.0244 % of ANNNNAAN 8-mers; in experiment [2], 0.0339 % of ANNNNAAN 8-mers; in experiment [3] it was 0.0273 % of ANNNNAAN 8-mers; in experiment [4], 0.0297 % of ANNNNAAN 8-mers.

On to AAGATAAT, for which the binding signal in experiment [1] is 0.138 % of ANNNNAAN 8-mers; in experiment [2], 0.203 % of ANNNNAAN 8-mers; in experiment [3], 0.0819 % of ANNNNAAN 8-mers; in experiment [4], 0.129 % of ANNNNAAN 8-mers.

Turning to ATAGTAAT, the binding signal in experiment [1] was 0.116 % of ANNNNAAN 8-mers; in experiment [2], 0.148 % of ANNNNAAN 8-mers; in experiment [3], 0.0702 % of ANNNNAAN 8-mers; in experiment [4] it was 0.0867 % of ANNNNAAN 8-mers.

As to ACTTCAAT, the binding signal was 0.0256 % of ANNNNAAN 8-mers in experiment [1], 0.038 % of ANNNNAAN 8-mers in experiment [2], 0.0363 % of ANNNNAAN 8-mers in experiment [3] and 0.0446 % of ANNNNAAN 8-mers in experiment [4].

As to AACTTAAA, the binding signal is 0.0526 % of ANNNNAAN 8-mers in experiment [1], 0.0501 % of ANNNNAAN 8-mers in experiment [2], 0.046 % of ANNNNAAN 8-mers in experiment [3] and 0.038 % of ANNNNAAN 8-mers in experiment [4].

On to ACTAAAAT, for which the binding signal in experiment [1] was 0.0805 % of ANNNNAAN 8-mers; in experiment [2] it was 0.0714 % of ANNNNAAN 8-mers; in experiment [3], 0.0663 % of ANNNNAAN 8-mers; in experiment [4], 0.0528 % of ANNNNAAN 8-mers.

As to AGGACAAG, the binding signal in experiment [1] was 0.0263 % of ANNNNAAN 8-mers; in experiment [2], 0.0293 % of ANNNNAAN 8-mers; in experiment [3], 0.0297 % of ANNNNAAN 8-mers; in experiment [4] it was 0.0289 % of ANNNNAAN 8-mers.

For ATCAAAAT, the binding signal in experiment [1] is 0.095 % of ANNNNAAN 8-mers; in experiment [2], 0.0932 % of ANNNNAAN 8-mers; in experiment [3] it was 0.106 % of ANNNNAAN 8-mers; in experiment [4], 0.0743 % of ANNNNAAN 8-mers.

With AATCGAAT, the binding signal is 0.087 % of ANNNNAAN 8-mers in experiment [1], 0.0926 % of ANNNNAAN 8-mers in experiment [2], 0.078 % of ANNNNAAN 8-mers in experiment [3] and 0.0916 % of ANNNNAAN 8-mers in experiment [4].

Take AAGTAAAC: the binding signal in experiment [1] is 0.0477 % of ANNNNAAN 8-mers; in experiment [2] it was 0.0489 % of ANNNNAAN 8-mers; in experiment [3], 0.0535 % of ANNNNAAN 8-mers; in experiment [4], 0.0487 % of ANNNNAAN 8-mers.

ATCTGAAT: the binding signal in experiment [1] is 0.201 % of ANNNNAAN 8-mers; in experiment [2], 0.232 % of ANNNNAAN 8-mers; in experiment [3], 0.102 % of ANNNNAAN 8-mers; in experiment [4], 0.126 % of ANNNNAAN 8-mers.

In the case of AGAAGAAG, the binding signal in experiment [1] was 0.029 % of ANNNNAAN 8-mers; in experiment [2], 0.0547 % of ANNNNAAN 8-mers; in experiment [3], 0.0379 % of ANNNNAAN 8-mers; in experiment [4], 0.0454 % of ANNNNAAN 8-mers.

On to ACGTCAAA, for which the binding signal in experiment [1] was 0.0271 % of ANNNNAAN 8-mers; in experiment [2] it was 0.0178 % of ANNNNAAN 8-mers; in experiment [3], 0.0371 % of ANNNNAAN 8-mers; in experiment [4] it was 0.0173 % of ANNNNAAN 8-mers.

As to AAAGAAAT, the binding signal in experiment [1] was 0.145 % of ANNNNAAN 8-mers; in experiment [2] it was 0.112 % of ANNNNAAN 8-mers; in experiment [3] it was 0.16 % of ANNNNAAN 8-mers; in experiment [4], 0.0958 % of ANNNNAAN 8-mers.

Turning to ACGGAAAG, the binding signal was 0.0397 % of ANNNNAAN 8-mers in experiment [1], 0.0443 % of ANNNNAAN 8-mers in experiment [2], 0.0406 % of ANNNNAAN 8-mers in experiment [3] and 0.0371 % of ANNNNAAN 8-mers in experiment [4].

Regarding AACCTAAA, the binding signal in experiment [1] is 0.0206 % of ANNNNAAN 8-mers; in experiment [2], 0.0391 % of ANNNNAAN 8-mers; in experiment [3] it was 0.0242 % of ANNNNAAN 8-mers; in experiment [4], 0.0264 % of ANNNNAAN 8-mers.

On to ATCCGAAC, for which the binding signal is 0.0217 % of ANNNNAAN 8-mers in experiment [1], 0.0219 % of ANNNNAAN 8-mers in experiment [2], 0.0238 % of ANNNNAAN 8-mers in experiment [3] and 0.0198 % of ANNNNAAN 8-mers in experiment [4].

As for AAGCCAAG, the binding signal is 0.0271 % of ANNNNAAN 8-mers in experiment [1], 0.0184 % of ANNNNAAN 8-mers in experiment [2], 0.0168 % of ANNNNAAN 8-mers in experiment [3] and 0.019 % of ANNNNAAN 8-mers in experiment [4].

As to ATTGCAAG, the binding signal in experiment [1] is 0.0271 % of ANNNNAAN 8-mers; in experiment [2], 0.0397 % of ANNNNAAN 8-mers; in experiment [3], 0.0336 % of ANNNNAAN 8-mers; in experiment [4], 0.0363 % of ANNNNAAN 8-mers.

As for ACTGGAAC, the binding signal in experiment [1] is 0.0168 % of ANNNNAAN 8-mers; in experiment [2], 0.0207 % of ANNNNAAN 8-mers; in experiment [3], 0.0183 % of ANNNNAAN 8-mers; in experiment [4] it was 0.0206 % of ANNNNAAN 8-mers.

AGGTAAAT: the binding signal in experiment [1] was 0.379 % of ANNNNAAN 8-mers; in experiment [2] it was 0.269 % of ANNNNAAN 8-mers; in experiment [3], 0.55 % of ANNNNAAN 8-mers; in experiment [4], 0.391 % of ANNNNAAN 8-mers.

For the sequence AAGCGAAT, the binding signal was 0.0538 % of ANNNNAAN 8-mers in experiment [1], 0.0541 % of ANNNNAAN 8-mers in experiment [2], 0.0531 % of ANNNNAAN 8-mers in experiment [3] and 0.0429 % of ANNNNAAN 8-mers in experiment [4].

With ATGCTAAG, the binding signal in experiment [1] is 0.149 % of ANNNNAAN 8-mers; in experiment [2] it was 0.156 % of ANNNNAAN 8-mers; in experiment [3] it was 0.0777 % of ANNNNAAN 8-mers; in experiment [4], 0.0726 % of ANNNNAAN 8-mers.

With ATACGAAG, the binding signal in experiment [1] is 0.0481 % of ANNNNAAN 8-mers; in experiment [2], 0.0552 % of ANNNNAAN 8-mers; in experiment [3], 0.0574 % of ANNNNAAN 8-mers; in experiment [4], 0.0388 % of ANNNNAAN 8-mers.

AACCGAAT: the binding signal in experiment [1] was 0.0412 % of ANNNNAAN 8-mers; in experiment [2], 0.0363 % of ANNNNAAN 8-mers; in experiment [3], 0.0324 % of ANNNNAAN 8-mers; in experiment [4] it was 0.0487 % of ANNNNAAN 8-mers.

As to ACTAAAAC, the binding signal in experiment [1] was 0.0233 % of ANNNNAAN 8-mers; in experiment [2] it was 0.0311 % of ANNNNAAN 8-mers; in experiment [3], 0.023 % of ANNNNAAN 8-mers; in experiment [4], 0.0297 % of ANNNNAAN 8-mers.

Turning to ATTGAAAC, the binding signal in experiment [1] was 0.0431 % of ANNNNAAN 8-mers; in experiment [2], 0.0322 % of ANNNNAAN 8-mers; in experiment [3] it was 0.0406 % of ANNNNAAN 8-mers; in experiment [4], 0.0396 % of ANNNNAAN 8-mers.

Turning to ACACTAAG, the binding signal in experiment [1] was 0.0179 % of ANNNNAAN 8-mers; in experiment [2] it was 0.0219 % of ANNNNAAN 8-mers; in experiment [3] it was 0.0226 % of ANNNNAAN 8-mers; in experiment [4], 0.0289 % of ANNNNAAN 8-mers.

As for AATTGAAT, the binding signal in experiment [1] is 0.203 % of ANNNNAAN 8-mers; in experiment [2] it was 0.238 % of ANNNNAAN 8-mers; in experiment [3] it was 0.127 % of ANNNNAAN 8-mers; in experiment [4] it was 0.125 % of ANNNNAAN 8-mers.

Regarding ATCGAAAT, the binding signal in experiment [1] was 0.0694 % of ANNNNAAN 8-mers; in experiment [2] it was 0.0633 % of ANNNNAAN 8-mers; in experiment [3], 0.0777 % of ANNNNAAN 8-mers; in experiment [4], 0.0512 % of ANNNNAAN 8-mers.
